Compound activity as filed in PubChem.
PERK inhibitor: human PERK inhibition, primary cell-based screen. inhibition, % at 5.6 µM. CHO PERK-DD fusion, SEAP luminescence translation reporter. 0.17% of 220,000 active. AID 1416;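 active = inhibition above the mean inhibition of all tested compounds plus 3 SD, set separately per screening campaign, cut at about 2.9% in these data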;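 note: PERK kinase domain activated by AP20187 dimerizer at 100 nM; 0% = DMSO with dimerizer and 100% = rapamycin at 8.4 µM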
WT yeast gro inh: growth inhibition of WT yeast, mitochondrial fusion screen. AID 1362. 2.1% of 190,000 active. mitochondrial fusion phenotypic screen, WT strain. inhibition, % at 10 µM; in the data active = inhibition above about 58%; tested in S. cerevisiae
ROMK primary: modulators of human ROMK potassium channel; Tet-inducible ROMK, thallium flux fluorescence; actives lie on both sides; B-score at 10 µM; 2% of 130,000 active; AID 1918;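 active = signal ratio slope over the read window, or its plate-corrected B-score, at least 3 SD from the plate mean, either direction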;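 note: B-score of the F/F0 ratio slope over 7 to 12 s after thallium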
Target sequence (P48048 whole entry, looked up): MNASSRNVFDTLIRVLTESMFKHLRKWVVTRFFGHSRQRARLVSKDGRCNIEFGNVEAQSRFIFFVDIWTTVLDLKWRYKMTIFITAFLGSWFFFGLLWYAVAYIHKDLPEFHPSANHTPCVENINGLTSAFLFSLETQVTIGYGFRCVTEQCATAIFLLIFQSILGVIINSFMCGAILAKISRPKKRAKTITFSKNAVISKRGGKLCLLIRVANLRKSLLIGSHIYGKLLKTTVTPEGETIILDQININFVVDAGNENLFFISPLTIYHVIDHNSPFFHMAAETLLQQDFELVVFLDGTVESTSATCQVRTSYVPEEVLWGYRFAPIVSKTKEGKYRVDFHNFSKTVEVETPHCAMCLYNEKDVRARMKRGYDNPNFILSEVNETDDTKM
Arbovirus anti: blocks arbovirus infection. 0.37% of 200,000 active. arbovirus infection cell-based antiviral screen. inhibition, % at 10 µM; in the data active = inhibition above about 30%
ROMK retest: confirmation of human ROMK potassium channel modulators; shares compounds with ROMK primary; ROMK thallium flux, fluorescence ratio; hits give low values; normalized thallium flux (F/F0 slope) at 10 µM; 54% of 3,000 active;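 active = Flux at 10 µM at least 3 SD below or above vehicle control mean in one or both replicates; inconclusive = no clear call, values can overlap the other calls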
* hit, by the source's call; ? = inconclusive; / = no result given. Most compounds without a hit are left out; they make up all but 3.3% or so of the library.

SMILES	PERK inhibitor	WT yeast gro inh	ROMK primary	Arbovirus anti	ROMK retest
CC(=O)Nc1ccc(-c2csc(Nc3ccc(Cl)cn3)n2)cc1	0	19	-0.8	2	/
COc1ccc(C(=O)Nn2c(SCc3ccc([N+](=O)[O-])cc3)nc3ccccc3c2=O)cc1	0	-7	/	-2	/
COc1ccc(CNC(=O)CSc2ncn[nH]2)cc1	1	-6	/	5	/
COc1ccc(CNCC(O)COc2ccc(C)cc2[N+](=O)[O-])cc1 (stereo not drawn)	-2	/	-2.6*	/	0.063*
CCOC(=O)c1cnc2c(-c3ccc(Cl)cc3)cnn2c1C	1	24	0.56	-4	/
COc1cccc(/C=C/C(=O)c2c(O)cc(C)oc2=O)c1O	1	-39	-5.9*	10	0.057*
COCCNC(=O)/C(C#N)=C/c1ccc(OC(=O)c2cccs2)c(OC)c1	0	3	-4.4*	13	0.044*
O=c1oc2ccc3ccccc3c2cc1-c1nnc(-c2cccs2)o1	1	-5	-3*	-13	?
CCOC(=O)N1CCN(C(=O)CCl)CC1	0	-9	0.46	3	/
Cc1nn(-c2cccc(Cl)c2)c(Cl)c1/C=N/NC(=O)c1cccnc1	-1	7	/	10	/
COc1ccc(OCC(O)CN(C2CCCCC2)C2CCCCC2)cc1 (stereo not drawn)	-1	4	/	2	/
Cc1nc2cc(C(=O)OCC(=O)NC3CCS(=O)(=O)C3)ccc2n1-c1ccccc1 (stereo not drawn)	0	-11	-0.057	4	/
O=C(COC(=O)CC(c1ccccc1)c1ccccc1)Nc1cccc(F)c1	1	-1	/	6	/
CS(=O)(=O)c1nc(-c2ccco2)cc(C(F)(F)F)n1	0	31	-3.6*	-46	0.057*
C=CCN1C(c2ccc(Br)cc2)=CS/C1=C(/C#N)c1nnc(N2CCOCC2)n1-c1ccccc1	-1	4	-3.9*	-18	0.057*
CCOc1cc(-c2cc(-c3ccc(N)cc3)nc(N)c2C#N)ccc1O	-1	14	5*	-14	0.09
COc1cc(/C=C/C(=O)OCC(=O)NC2CC2)cc(S(=O)(=O)N2CCc3ccccc32)c1OC	0	-2	-18*	1	0.071
O=C(NC(=S)NC1CCCC1)c1ccccc1Br	1	27	-0.17	-1	/
COCc1cc(C)nc(SCC(=O)c2ccc(O)c(O)c2)c1C#N	0	0	1.7*	-21	0.077
C/C(=N\NC(=S)Nc1c(C)cccc1C)c1ccc(O)cc1	0	/	/	/	0.078
O=C(NC(Nc1nc2ccc([N+](=O)[O-])cc2s1)(C(F)(F)F)C(F)(F)F)c1cccnc1	0	16	-1.6	-38	/
Clc1ccc(CSc2nnc(-c3cccnc3)n2Cc2ccco2)c(Cl)c1	-1	-2	-2.4*	8	?
O=Cc1cccc(OC(=O)c2ccc(Cl)cc2Cl)c1	1	31	3*	-1	0.088
Cn1ncc(C(=O)Nc2ccc(Cl)cc2)c1C(F)(F)F	2	/	/	/	/
Cc1cc(F)ccc1NCc1ccc([N+](=O)[O-])cc1	0	10	-0.14	-25	/
SMILES	PERK inhibitor	WT yeast gro inh	ROMK primary	Arbovirus anti	ROMK retest
Cc1ccccc1CN1CCc2c(OCC(=O)N3CCCc4ccccc43)cccc2C1=O	-1	62*	-0.99	-31	0.08
N=C1C(c2ccccc2)=C(O)CN1c1cccc2ccccc12	1	-5	/	3	/
COc1cc(C2CC(=O)c3c([nH]c(C(=O)OCCOC(C)C)c3C)C2)cc(OC)c1OC (stereo not drawn)	-1	14	/	9	0.063*
COc1ccc(NC(=O)c2ccc(-c3ccccc3Cl)o2)cc1	0	20	1.1	-5	/
CCN1CCN(Cc2nc3c(c(=O)n(C)c(=O)n3C)n2Cc2ccc(Cl)cc2Cl)CC1	/	14	/	-5	/
CCOc1ccc2nc(NC(=O)Nc3ccccc3)sc2c1	-2	-23	-0.58	13	/
CCOC(=O)CSc1nc2c(sc(=S)n2-c2ccccc2OC)c(=O)n1Cc1ccco1	-1	20	/	8	0.049*
CCCCC(c1nnnn1C1CCCC1)N1CCN(C2CCCCC2)CC1 (stereo not drawn)	0	-6	-4.1*	-2	0.063*
CC(C)CCSc1nc2c(c(=O)[nH]c(=O)n2C)n1CCCc1ccccc1	1	11	/	-1	0.072
Cn1cccc1/C=C1\SC(=S)N(NC(=O)c2ccccc2)C1=O	0	10	-2.7*	-18	0.06*
CCOC(=O)N1CCN(C(=O)COc2cccc3c2CCN(Cc2cccc(C)c2)C3=O)CC1	0	-3	/	-4	0.064*
O=C(CSc1nccc(-c2cccs2)n1)Nc1ccccc1	-1	/	/	/	/
O=C(NCCc1ccccc1F)C1CCCN1S(=O)(=O)c1ccc2ccccc2c1 (stereo not drawn)	-1	11	-3.5*	-3	0.056*
O=C(N/N=C/c1ccsc1)c1cc(-c2ccncc2)nc2ccccc12	-1	0	3*	-18	0.081
COc1ccc(NC(=O)C2CCCN(C)C2)cc1OCC(C)C (stereo not drawn)	0	-10	-0.54	-4	/
Cc1ccc(S(=O)(=O)N(C)C)cc1-n1c(SCC(=O)Nc2ccc(F)cc2)nc2ccccc2c1=O	-1	-3	/	-5	/
N=C1/C(=C\c2ccc(-c3cccc(C(=O)O)c3)o2)C(=O)N=C2SC=C(c3ccccc3)N12	0	/	/	/	0.059*
Cc1ccc(OC(=S)Nc2ccc(F)cc2)cc1	1	-8	-0.82	5	/
Cc1cc(C)nc(N/N=C/C2=C(N3CCOCC3)C(=C\c3ccc(Cl)cc3)/CC2)n1	0	14	-0.74	2	/
CCOC(=O)C1CCN(C(=O)CNS(=O)(=O)c2cccs2)CC1	1	10	/	0	/
CCc1cccc(C)c1NC(=O)COC(=O)c1c2c(nc3ccccc13)/C(=C\c1cccs1)CCC2	0	5	/	-24	/
COc1ccc(-n2c(C)nc3cc(C(=O)NCc4ccc5c(c4)OCO5)ccc32)cc1	0	18	4.2*	-19	0.092
CCO/C(=C/c1sc2ccc(OC)cc2[n+]1CCCS(=O)(=O)[O-])CC	0	2	0.66	-2	/
CCOc1ccc2ncc(C(=O)c3ccc(OC)cc3)c(N3CCN(CC)CC3)c2c1	1	-18	0.023	-6	/
O=C(C[n+]1cccc(CNC(=O)c2ccc(OC(F)F)cc2)c1)Nc1cccc(C(F)(F)F)c1	0	-5	-3.1*	-9	0.053*
SMILES	PERK inhibitor	WT yeast gro inh	ROMK primary	Arbovirus anti	ROMK retest
Cc1cc(C)nc(N2CCN(CC(=O)NCc3ccccc3)CC2)n1	1	-12	/	0	/
COc1cc(C(=O)Nc2ccc3oc(-c4cccnc4)nc3c2)cc(OC)c1OC	0	-6	-0.76	4	0.079
N#Cc1nc(N2CCCC2)nc(N2CCCC2)n1	0	-42	-3.4*	-3	0.063*
COc1ccc(C(=O)COC(=O)c2ccccc2NS(=O)(=O)c2ccc(O)c([N+](=O)[O-])c2)cc1	0	/	/	/	0.081
COCCCNC(=O)C1CCC(CNS(=O)(=O)c2ccc(Cl)cc2)CC1 (stereo not drawn)	1	-13	/	-5	0.086
N#C/C(=C\c1ccc(O)c(Br)c1)C(=O)NCc1ccccc1	2	4	3.6*	1	0.066*
CCOC(=O)C1CCCN(c2nc3ccccc3nc2C(C#N)C(=O)OC(C)COC)C1 (stereo not drawn)	-1	-9	-0.14	-4	0.071
FC(F)Oc1ccc(NC(=S)NCc2ccccc2)cc1	1	0	/	15	/
Cc1ccc(C2C(C#N)=C(N)Oc3nc(-c4ccccc4)[nH]c32)o1 (stereo not drawn)	0	-9	/	-1	?
O=C1OCc2cccc([N+](=O)[O-])c21	1	-3	0.0037	0	/
Cc1cc(C(C)(C)C)cc(S(=O)(=O)Nc2cccc(C(=O)O)c2)c1C	1	17	4.7*	-9	0.079
CC(=O)N1c2ccccc2C(C)(c2ccccc2)CC1(C)C (stereo not drawn)	-1	32	/	-10	/
CCN1CCN(Cc2c(O)ccc3c2O/C(=C\c2ccc(C)cc2)C3=O)CC1	0	-3	-5.7*	5	0.04*
